40 molecules from PubChem BioAssay (EPA / NIEHS) can be followed below.

Active and inactive are the calls of the source. The calls were made as follows: active = hit-call score of the fitted dose curve at least 0.9, where 1 is the maximum; inactive = score below 0.9.

The nature of this test: ATG_M_06_CIS: Attagene CIS-FACTORIAL HepG2 Assay for M06 Transcription Factor (Internal Marker) (AID 2282950). The settings on record: HepG2 Attagene CIS-FACTORIAL M06 internal marker reporter; actives raise or lower the signal. The method, then:
ATG_CIS is a cell-based, multiplexed-readout assay that uses HepG2, a human liver cell line, with measurements taken at 24 hours after chemical dosing in a 24-well plate.ATG_M_06_CIS is one of 52 assay component(s) measured or calculated from the ATG_CIS assay. It is designed to make measurements of mRNA induction, a form of inducible reporter, as detected with fluorescence intensity signals by Reverse transcription polymerase chain reaction (RT-PCR) and Capillary electrophoresis technology.Data from the assay component ATG_M_06_CIS was analyzed into 1 assay endpoint. This assay endpoint, ATG_M_06_CIS, was analyzed with bidirectional fitting relative to DMSO as the negative control and baseline of activity. Using a type of inducible reporter, measures of mRNA for gain or loss-of-signal activity can be used to understand the background control at the transcription factor-level as they relate to the gene . Furthermore, this assay endpoint can be referred to as a secondary readout, because this assay has produced multiple assay endpoints where this one serves a background control function. To generalize the intended target to other relatable targets, this assay endpoint is annotated to the background measurement intended target family, where the subfamily is internal marker.
Human liver HepG2 cells are transiently transfected with multiple reporter transcription units (MRTUs) in 6-well plates using FuGene 6 reagent (Roche; 3 ml FuGene/1 mg DNA). The MRTU constructs are regulated by a cis-regulating element (promoter). […] A major difference between the CIS and TRANS system is that in CIS activities of endogenous TFs are measured, whereas the TRANS assay evaluates changes in activities of exogenous, chimeric NR-Gal4 proteins. […] At the end of 24 hour incubation, total RNA was isolated using TriZol reagent (Invitrogen). The isolated RNA is then reverse-transcribed using oligo(dT) primer and Mo-MLV reverse transcriptase (Invitrogen) with DNAse I (Ambion) treatment for 30 min. The one-tenth of the produced cDNA was amplified by PCR using Taq DNA polymerase (Invitrogen) and two reporter sequence-specific primers. The PCR products were fluorescently labeled by primer extension with 6-arboxyfluorescein (6-FAM) 5'-labeled reporter sequence-specific primer (2 min at 95 C, 20 s at 68 C and 10 min at 72 C) and these products were digested with 5U of HpaI (New England Biolabs) for 2h at 37 C. The fragments were purified using Qiaquick PCR columns (Qiagen), analyzed on an ABI 3130xL genetic analyzer (Applied Biosystems) with peak positions identified by using a set of X-rhodamine (ROX)-labeled MapMarker1000 molecular weight standards (BioVentures). The raw capillary electrophoresis data was processed using Attagraph software (Attagene).
Turning to `COc1ccc(N)c(C)c1`, the molecule was classed as inactive. With `[Cl][Dy]([Cl])[Cl]`, the molecule was classed as inactive. Consider `CCO[Si](CC)(OCC)OCC`, for which the molecule was classed as inactive. As to `CC/C=C\C#N`, the result was inactive. For `CCn1cc(C(=O)O)c(=O)c2ccc(C)nc21` the value was “inactive”; for `CC/C(=C(\c1ccccc1)c1ccc(OCCN(C)C)cc1)c1ccccc1`, “inactive”; for `O=c1cc(-c2ccc(O)cc2)oc2cc(O)cc(O)c12`, “inactive”. The entry for `CCCCCCCCCCCCS` is “inactive”; for `CC/C=C\CCOC(C)OCC` (stereo not given) it is “inactive”; for `CC(CO)c1ccccc1` (stereo not given) it is “inactive”.

As to `c1ccc(Sc2ccccc2)cc1`, the outcome was inactive.

In the case of `CC(=O)CCC(=O)O`, the molecule was called inactive. For `O=C(O)c1ccccc1O`, the outcome was inactive. For `OC[C@H]1O[C@@H](O[C@H]2[C@H](O)[C@@H](O)[C@H](O)O[C@@H]2CO)[C@H](O)[C@@H](O)[C@H]1O` the value was “inactive”. `Nc1ccn([C@H]2CC[C@@H](CO)O2)c(=O)n1`: the outcome was inactive. The entry for `CC(=O)c1ccc2ccccc2c1` is “inactive”; for `CCC(C)(C)c1cc(O)c(C(C)(C)CC)cc1O` it is “inactive”; for `OCC=Cc1ccccc1` it is “inactive”. Regarding `CCC(C)(CCCC(C)C)OC(C)=O` (stereo not given), the molecule was classed as inactive. On to `CCCC(O)C(CC)CO` (stereo not given), for which the molecule was classed as inactive. The entry for `CC/C=C\CCCCO` is “inactive”; for `C=C(C)C(=O)OCCC(C)OC(=O)C(=C)C` (stereo not given) it is “inactive”. In the case of `CCC(C)(C)C1CCC(=O)CC1`, the call was inactive. As to `[Cu+]`, the result was inactive. The entry for `C=C(C)C(=O)OCCN(C)C` is “inactive”. The entry for `CCCCCCCCCCO[C@@H]1O[C@H](CO)[C@@H](O)[C@H](O)[C@H]1O` is “inactive”. For `CC(CCO)CC(C)(C)C` (stereo not given) the value was “inactive”; for `CCOc1ccc(NC(C)=O)cc1`, “inactive”; for `CCCCCCCCCC(=O)OCC`, “inactive”. Consider `C=CC(=O)OCCCCCC`, for which the outcome was inactive.

`CCOCC(C)O` (stereo not given): the molecule was called inactive. For `CC(C)C(=O)c1ccccc1` the value was “inactive”; for `CCC(C)(C)C1CCC(OC)CC1` (stereo not given), “inactive”; for `COc1ccccc1O`, “inactive”.

With `COc1ccccc1NC(=O)CC(C)=O`, the molecule was classed as inactive. Regarding `CC(=O)N(C)C`, the call was inactive. Consider `CCOC(=O)COC(=O)c1ccccc1C(=O)OCC`, for which the molecule was called inactive. `CCO[Si](CCC#N)(OCC)OCC`: the outcome was inactive. For `CC(C)(C)c1cccc(O)c1` the value was “inactive”; for `COC(=O)C(C)Oc1ccc(Oc2ncc(C(F)(F)F)cc2Cl)cc1` (stereo not given), “inactive”.
